Hits are enriched below; roughly 7.4% of the tested compounds scored in any of these assays.
SMN2 splice up: increases expression of the SMN2 splice variant; HEK293 SMN2-luciferase splicing reporter, luminescence, 30-36 h; Potency, µM (titrated, usually from 46.1 µM), most hits filed as activators; 210,000 tested, 2.8% active; note: nearly all actives have a fitted effect of over 55% in size
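qHTS luciferase splicing reporter: luminescence rises when SMN2 exon 7 is included in transfected HEK293 cells. Compound exposure lasted 30-36 h at 37C, with 4.5 mM final sodium butyrate as control, followed by a ONE-Glo read.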
FLuc counter: inhibits or activates purified firefly luciferase, miR-21 counter-screen. Potency, µM (titrated, usually from 57.5 µM), actives largely listed as inhibitors. purified FLuc, Km substrates, luminescence inhibition. 360,000 tested, 6.9% active. P08659; note: nearly all actives have a fitted effect of over 55% in size
Target sequence (P08659 whole entry, looked up): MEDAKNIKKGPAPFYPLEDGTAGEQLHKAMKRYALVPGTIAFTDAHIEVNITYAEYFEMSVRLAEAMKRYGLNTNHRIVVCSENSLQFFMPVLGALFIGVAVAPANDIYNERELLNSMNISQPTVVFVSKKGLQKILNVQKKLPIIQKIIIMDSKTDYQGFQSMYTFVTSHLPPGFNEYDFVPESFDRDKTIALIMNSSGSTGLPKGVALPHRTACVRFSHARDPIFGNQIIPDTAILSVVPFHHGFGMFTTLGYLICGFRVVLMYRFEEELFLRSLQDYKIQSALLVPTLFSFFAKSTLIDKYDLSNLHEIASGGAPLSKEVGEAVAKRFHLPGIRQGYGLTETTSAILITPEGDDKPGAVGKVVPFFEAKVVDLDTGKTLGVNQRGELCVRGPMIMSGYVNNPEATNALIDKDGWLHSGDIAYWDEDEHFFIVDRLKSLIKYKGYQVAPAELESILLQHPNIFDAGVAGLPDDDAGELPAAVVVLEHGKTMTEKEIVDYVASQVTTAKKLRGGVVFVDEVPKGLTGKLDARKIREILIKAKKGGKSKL
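Biochemical qHTS of compounds, final roughly 60 µM downward over six points, against 10 nM purified firefly luciferase using Km concentrations of substrates (10 uM D-luciferin, 10 uM ATP) in Tris acetate pH 7.5 buffer; luminescence output.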
ELG1 genotox: genotoxicity induction in ELG1-luciferase HEK293T cells | HEK293T ELG1-luciferase reporter, luminescence, 16 h | Potency, µM (doses to about 46 µM), actives largely listed as activators | 330,000 tested, 1.3% active; note: nearly all actives have a fitted effect of over 60% in size
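ELG1-luciferase HEK293T cells, 2,000/well; compound pinned in; 16 hr, 37 °C, 5% CO2; ONE-Glo, 30 min RT; luminescence on CCD imager.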
NPC1 promoter act: NPC1 promoter activation. 320,000 tested, 2.4% active. Huh7 NPC1 promoter luciferase reporter, 24 h. Potency, µM (highest dose often 9.22 µM), hits mostly activators. AID 485313; note: nearly all actives have a fitted effect of over 60% in size
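Cells: Huh7 expressing luciferase under the NPC1 promoter, 1500/well. Seeded 2 h, compound added, incubated 24 h at 37 °C. Luciferase reagent, 10 min ambient, then luminescence.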
Rab9 promoter act: Rab9 promoter activation; Huh7 Rab9 promoter-luciferase reporter, luminescence, 24 h; Potency, µM (series often up to 9.22 µM), actives largely listed as activators; 320,000 tested, 2.8% active; AID 485297; note: nearly all actives have a fitted effect of over 60% in size
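Luciferase signal after 10 min detection reagent at ambient indicates Rab9 promoter upregulation; stably transfected Huh7 cells were treated 24 h with compound in DMSO at 37 °C, 5% CO2.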
p53 reactivation: re-activators of mutant p53; AID 504706; 320,000 tested, 0.063% active; Potency, µM (top dose mostly 92.2 µM), usual class: activators; H1299 p53-A138V BP100-luciferase reporter, luminescence, 24 h; note: nearly all actives have a fitted effect of over 45% in size
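H1299 (p53-null), stable ts p53-A138V + BP100-Luc; 1000 cells/well, Opti-MEM/10% FBS; cpd 4 pt, 1:5; 24 h, 37 deg C, 5% CO2; detection reagent 10 min RT; luminescence.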
Each line names hits and unclear results; the compound was inactive in the other large screens. Calls come from the whole dose curve; as a rule, active = well fitted curve in the direction sought with a large enough effect; inconclusive = small, poorly fitted or top-dose-only effect, or another doubt; inactive = no such curve, though single readings can be large; an effect the other way counts as inactive or inconclusive.

Cc1nn(-c2ccccc2)c2sc(C(=O)O)cc12	SMN2 splice up inconclusive, FLuc counter inconclusive
COc1ccc(-c2sc(C(=O)c3ccc(Cl)cc3Cl)cc2CC(=O)O)cc1	none (no result: SMN2 splice up)
COc1ccc(C(=O)COC(=O)c2ccn(C)n2)cc1	FLuc counter 16.9µM, ELG1 genotox inconclusive, NPC1 promoter act 3.55µM, Rab9 promoter act inconclusive, p53 reactivation inconclusive (no result: SMN2 splice up)
O=C(CCSc1ccccc1)Nc1nc2c(s1)CCCC2	FLuc counter 19µM, ELG1 genotox 23µM, p53 reactivation inconclusive
O=S1(=O)N=C(N/N=C/c2cccs2)c2ccccc21	FLuc counter inconclusive (no result: SMN2 splice up, p53 reactivation)
CCOc1ccc(OCCC(=O)OCC(=O)Nc2ccc(C)c(S(=O)(=O)N3CCCCC3)c2)cc1	FLuc counter 11µM (no result: SMN2 splice up)
COC(=O)c1cc2c(C)nn(-c3ccccc3)c2s1	none
CC(C)(C)C(=O)Nc1nc(-c2ccc3c(c2)OCO3)cs1	SMN2 splice up inconclusive, FLuc counter 7.6µM, ELG1 genotox 2.3µM, NPC1 promoter act 3.5µM, Rab9 promoter act 2.8µM, p53 reactivation inconclusive
Cc1ccc(C)c(N2CCN(CCCNC(=O)c3cnn(-c4ccccc4Cl)c3C3CCN(C(=O)OC(C)(C)C)CC3)CC2)c1	none (no result: SMN2 splice up, ELG1 genotox, NPC1 promoter act, Rab9 promoter act, p53 reactivation)
O=C(COc1ccc(Cl)cc1Cl)Nc1ccccn1	FLuc counter 0.0757µM, NPC1 promoter act inconclusive, Rab9 promoter act 0.1µM
O=C(CSc1ccc(-c2nc3ccccc3[nH]2)cn1)Nc1ccc(S(=O)(=O)NC2CC2)cc1	FLuc counter 1.5µM
CCN(CC)c1ccc(CNc2ccc3c(c2)ncn3CC)cc1	none (no result: SMN2 splice up)
Clc1ccc(-c2nc(-c3cnccn3)no2)cc1	FLuc counter 2.4µM, ELG1 genotox inconclusive, NPC1 promoter act 0.56µM, Rab9 promoter act 0.71µM (no result: SMN2 splice up)
Cc1occc1C(=O)NNC(=S)Nc1ccccc1C(F)(F)F	SMN2 splice up inconclusive, NPC1 promoter act inconclusive, Rab9 promoter act 2.8µM, p53 reactivation inconclusive
CCOc1cc(C(=O)CCC(=O)OCC(=O)Nc2ccc(C)c(S(=O)(=O)N(C)C)c2)ccc1O	FLuc counter 19µM
O=C1CN(C(=O)Cc2ccc(F)cc2)C(c2ccccc2)c2cc(Cl)ccc2N1 (centres undefined)	none (no result: ELG1 genotox, NPC1 promoter act, Rab9 promoter act, p53 reactivation)
FC(F)(F)c1cc(Cl)c2nc(-c3ccccc3)cn2c1	SMN2 splice up 14.1µM, FLuc counter 1.9µM, ELG1 genotox inconclusive, NPC1 promoter act inconclusive, Rab9 promoter act inconclusive
Nc1nc(-c2cccc(Br)c2)cs1	FLuc counter inconclusive, Rab9 promoter act inconclusive
C1CCN2C[C@@H]3C[C@@H](CN4CCCC[C@H]34)[C@H]2C1	none (no result: FLuc counter, ELG1 genotox, NPC1 promoter act, Rab9 promoter act, p53 reactivation)
CC(C)(Oc1ccc(-c2cccc3ccccc23)cc1)C(=O)O	none (no result: FLuc counter, ELG1 genotox, NPC1 promoter act, Rab9 promoter act, p53 reactivation)
Oc1ccc(-c2csc(Nc3cccc4ccccc34)n2)cc1O	FLuc counter inconclusive (no result: SMN2 splice up, p53 reactivation)
O=C1N/C(=C/c2ccsc2)C(=O)N1c1ccccc1	FLuc counter inconclusive, ELG1 genotox inconclusive, NPC1 promoter act inconclusive, Rab9 promoter act 2.8µM
CCOC(=O)C1CCCN(C(=O)CCc2nnc(-c3ccc(C(C)=O)s3)o2)C1 (centres undefined)	FLuc counter 11µM, ELG1 genotox 18µM, NPC1 promoter act 2.5µM, Rab9 promoter act 0.79µM, p53 reactivation inconclusive (no result: SMN2 splice up)
COc1cccc(Nc2nnc(SCC(=O)Nc3sccc3C(N)=O)s2)c1	FLuc counter 11µM
COc1ccc(C(=O)Nn2c(SCC(=O)NC3CCCCC3)nc3ccccc3c2=O)cc1	FLuc counter 1.9µM, ELG1 genotox inconclusive, NPC1 promoter act 3.55µM, Rab9 promoter act 3.98µM
CCCSC1=NC2(CCN(C(=O)NC3CCCCC3)CC2)N=C1c1ccc(C)cc1	none (no result: SMN2 splice up, ELG1 genotox, NPC1 promoter act, Rab9 promoter act, p53 reactivation)
Cc1ccc(NC(=O)CSc2nnc(NC(=O)c3ccco3)s2)cc1	FLuc counter 21µM

Bioassay records: PubChem BioAssay, National Center for Advancing Translational Sciences (NCATS)
